The structures appear in SMILES notation. Values joined by “and” are separate entries in the source; they are usually repeats but may differ in a detail not shown here. Equal values may be shown once. Active and inactive are the calls of the source. The rule behind the calls is not given here.

Among the data in PubChem BioAssay are parasite % of control and liver cell % of control values, retold here.

The experiment in a line: kinase inhibitors against Plasmodium liver-stage infection, cell-based, known kinase inhibitor set, luminescence, hepatoma host viability (AID 624392).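 Note: infected cells incubated roughly two days before readout.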 Conditions: Plasmodium liver stage in hepatoma cells, luciferase luminescence, concentration not given here; liver cell % of control: measured here: host liver cell viability; parasite % of control: stronger effect = lower value.
Take `Nc1c(C(=O)c2cccc(CCC3(O)CCCC3)c2)cnn1-c1ccc(F)cc1`: the parasite % of control was 81% (inactive) and the liver cell % of control was 112%.
As for `Cc1cccc(Oc2nccc(-c3c(-c4ccc(F)cc4)ncn3C3CCNCC3)n2)c1C`, the parasite % of control is 99.5% (inactive) and the liver cell % of control stood at 58.8%.
In the case of `O=C1NC(=NCCc2ccc(Br)cc2)SC1=Cc1ccc2ncccc2c1`, the liver cell % of control came out at 140% and the parasite % of control is 66.4% (inactive).
As for `Cn1cc(C2=C(c3cn(C)c4cc(C(=O)O)ccc34)C(=O)NC2=O)c2ccccc21`, the liver cell % of control was 145% and the parasite % of control was 38.3% (inactive).
Consider `CCOc1ccccc1CCN=C1NC(=O)C(=Cc2ccc3ncccc3c2)S1`, for which the liver cell % of control was found to be 106% and the parasite % of control is 66% (inactive).
Regarding `Cn1cc(C2=C(c3cn(CCCCN)c4ccccc34)C(=O)NC2=O)c2ccccc21`, the liver cell % of control worked out at 117% and the parasite % of control is 65.7% (inactive).
Take `O=c1c(Oc2ccc(F)cc2F)cc2cnc(NC3CCOCC3)nc2n1C1CCS(=O)(=O)CC1`: the parasite % of control was 83.4% (inactive) and the liver cell % of control came to 120%.
The corresponding values for `CC(C)(C)c1ccc(Oc2nccc(-c3c(-c4ccc(F)cc4)ncn3C3CCNCC3)n2)cc1` are 76.7% (inactive) and 81.4%.
The corresponding values for `CC(CO)Nc1cc(-c2[nH]c3cccnc3c2-c2ccc(F)cc2)ccn1` (stereo unspecified) are 78.1% (inactive) and 124%.
`Cn1cc(C2=C(c3cccc(Cl)c3)C(=O)NC2=O)c2ccccc21`: the parasite % of control was 69.6% (inactive) and the liver cell % of control was 109%.
As to `Cn1cc(C2=C(c3cn(C)c4ccc(OCc5ccccc5)cc34)C(=O)NC2=O)c2ccccc21`, the parasite % of control is 46.6% (inactive) and the liver cell % of control is 97.7%.
In the case of `Cn1c(=O)c(Oc2ccccc2)cc2cnc(NC3CCOCC3)nc21`, the parasite % of control is 60.6% (inactive) and the liver cell % of control is 106%.
The corresponding values for `Nc1c(C(=O)c2cccc(-c3cccnc3)c2)cnn1-c1ccc(F)cc1F` are 28.3% (inactive) and 175%.
The corresponding values for `COc1cc2ncn(-c3cc(O[C@@H](C)c4ccccc4Cl)c(C(N)=O)s3)c2cc1OC` are 110% (inactive) and 100%.
For `N#CCn1c(=O)c(Oc2ccc(F)cc2F)cc2cnc(NC3CCOCC3)nc21` the same measures were 58.4% (inactive) and 96.2%.
In the case of `Cn1cc(C2=C(Sc3ccccc3)C(=O)NC2=O)c2ccccc21`, the parasite % of control was 50.7% (inactive) and the liver cell % of control stood at 92.3%.
Turning to `COc1ccc(N2Cc3cnc(Nc4ccccc4)nc3N(C3CCC(O)C3)C2=O)cc1` (stereo unspecified), the parasite % of control is 234% (inactive) and the liver cell % of control worked out at 114%.
With `Cn1cc(C2=C(c3cccc(OCC(O)CO)c3)C(=O)NC2=O)c2ccccc21` (stereo unspecified), the parasite % of control is 22.3% (inactive) and 22.7% (inactive); the liver cell % of control was 160% and 129%.
For `COc1ccccc1C(=O)c1cnc(NC2CCN(S(C)(=O)=O)CC2)nc1N`, the parasite % of control is 96.6% (inactive) and the liver cell % of control worked out at 100%.
For `Cn1cc(C2=C(NN3CCOCC3)C(=O)NC2=O)c2ccccc21` the same measures were 52.1% (inactive) and 102%.
Take `CN1CC2Cc3c(C4=C(c5cn(C)c6ccccc56)C(=O)NC4=O)c4ccccc4n3CC2C1` (stereo unspecified): the parasite % of control is 36.7% (inactive) and 27% (inactive); the liver cell % of control was 79.3% and 90.1%.
In the case of `COc1ccccc1C1=C(Nc2ccccc2)C(=O)NC1=O`, the liver cell % of control is 112% and the parasite % of control is 110% (inactive).
For the compound `CCCn1cc(C2=C(c3cn(C)c4ccccc34)C(=O)NC2=O)c2ccccc21`, the parasite % of control is 78.5% (inactive) and the liver cell % of control was 101%.
Turning to `O=C1NC(=O)C(c2ccccc2)=C1Nc1ccccc1`, the parasite % of control was 119% (inactive) and the liver cell % of control was 106%.
Regarding `COc1cccc(C2=C(c3cn(C)c4ccccc34)C(=O)NC2=O)c1`, the parasite % of control is 15.4% (inactive) and the liver cell % of control worked out at 216%.
For `COc1cc(Nc2ncc(-c3ccccc3)o2)cc(OC)c1OC` the same measures were 18.6% (inactive) and 152%.
The corresponding values for `CC(C)Nc1ncc2cc(Oc3ccc(F)cc3F)c(=O)n(C)c2n1` are 50.9% (inactive) and 99.2%.
In the case of `CS(=O)(=O)CCc1cccc(C(=O)c2cnn(-c3ccc(F)cc3)c2N)c1`, the parasite % of control is 45.3% (inactive) and the liver cell % of control was 95.7%.
For `CS(=O)(=O)CCNCc1ccc(-c2ccc3ncnc(Nc4ccc(OCc5ccccc5)c(Cl)c4)c3c2)o1` the same measures were 73.2% (inactive) and 113%.
The corresponding values for `COc1cccc(C2=C(c3cn(C)c4cccc(OC)c34)C(=O)NC2=O)c1` are 121% (inactive) and 91.4%.
For `O=C1NC(=NCCc2ccc(F)cc2)SC1=Cc1ccc2ncccc2c1` the same measures were 57.5% (inactive) and 127%.
Turning to `COc1cc[nH]c1C=C1C(=O)Nc2ccc(F)c(C#CC3(O)CCNCC3)c21`, the liver cell % of control amounted to 70.4% and the parasite % of control is 10.7% (inactive).
For `COc1cccc(C2=C(c3c(C)n(C)c4ccccc34)C(=O)NC2=O)c1` the same measures were 97.6% and 66.1% (inactive).
The corresponding values for `Cc1cccc2c(C3=C(c4cn(C)c5ccccc45)C(=O)NC3=O)cn(C)c12` are 91.7% and 45.3% (inactive).
For `CNc1ncc2cc(Oc3ccc(F)cc3F)c(=O)n(C)c2n1` the same measures were 109% and 65.3% (inactive).
For the compound `O=C1NC(=O)C(=Cc2ccc3ncccc3c2)S1`, the parasite % of control is 60.7% (inactive) and the liver cell % of control turned out to be 98%.
The corresponding values for `CCc1c(C)nc2sc3c(N)ncnc3c2c1C` are 5.86% (inactive) and 221%.
For `CC(c1ccccc1)C(C(=O)Nc1ccc(I)cc1F)N1C(=O)NC(c2ccc(OCC(O)CO)cc2)C1=O` (stereo unspecified) the same measures were 72.5% (inactive) and 85.7%.
